Measured values as given in the supplement of paper PMC7156485.
± gives the standard deviation of the averaged measurements.

What was measured:
Conditions in all cases: concentration: 10 µM; 24 h
HCC1569 [1] = assay: cell number relative to DMSO (% of DMSO); higher = more cells (less growth inhibition / toxicity)
Outline: (§1)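 HCC1569 and TDF cells (800 per well, 384-well plates, RPMI with 10% FBS) were treated with compounds at 10 µM for 24 h at 37 °C, in triplicate. Cells were fixed in 3.7% formaldehyde and stained with a rabbit anti-H1.0 antibody, an AlexaFluor 647 secondary and DAPI; six fields per well were imaged at ×10. H1.0 nuclear intensity or cell number is expressed as percent of the plate DMSO control, taking the median of replicates. HCC1569 values were smoothed for positional effects.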

TDF [2] = assay: as above
Outline: as §1

TDF [3] = assay: H1.0 immunofluorescence intensity relative to DMSO (% of DMSO); higher = stronger H1.0 induction, active = 120 or more
Outline: as §1

HCC1569 [4] = assay: H1.0 immunofluorescence intensity relative to DMSO (% of DMSO); higher = stronger H1.0 induction, active = 140 or more
Outline: as §1
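Wherever H1.0 immunofluorescence intensity relative to DMSO is given: TDF is a line of transformed human dermal fibroblasts of mesenchymal origin.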
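Wherever cell number relative to DMSO is given: TDF denotes transformed human dermal fibroblasts of mesenchymal origin.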

SMILES	cell number (HCC1569 [1])	cell number (TDF [2])	H1.0 immunofluorescence intensity (TDF [3])	H1.0 immunofluorescence intensity (HCC1569 [4])
O=C1CC(c2ccc(O)cc2)Oc2cc(O)cc(O)c21 (centres undefined) [Naringenin]	99.9	110	90.6 (inactive)	85.4 (inactive)
CC1OC(OC2C(Oc3cc(O)c4c(=O)c(O)c(-c5ccc(O)cc5)oc4c3)OC(CO)C(O)C2O)C(O)C(O)C1O (centres undefined) [Kaempferol-7-neohesperidoside]	98.8	99.4	95.8 (inactive)	87.9 (inactive)
CN(C)CCOc1ccc(-c2nc(=c3ccc4c(c3)CCC=4N=O)c(=C3C=CNC=C3)[nH]2)cc1	88.6	49	117 (inactive)	132 (inactive)
O=C(Nc1ncc(-c2cc(C(F)F)nn2-c2c(Cl)cccc2Cl)s1)C1CC1	52.3	9.11	176 (active)	149 (active)
CCCCCCCCCCCCCC=CC(O)C(CO)N(C)C (centres undefined) [N,N-Dimethylsphingosine]	110	90.2	101 (inactive)	101 (inactive)
CC1=C(CC(=O)O)c2cc(F)ccc2C1=Cc1ccc(S(C)(=O)=O)cc1 [Sulindac sulfone]	104	117	100 (inactive)	103 (inactive)
Cc1cc(NC(=O)CS(=O)(=O)c2cn(Cc3cc(Br)ccc3F)c3ccccc23)no1	82.5	99.6	90 (inactive)	151 (active)
CC(C)OC(=O)CCCC=CCC1C(O)CC(O)C1CCC(O)CCc1ccccc1 (centres undefined) [Latanoprost]	103	108	86.7 (inactive)	105 (inactive)
CC(C)C1C2CCC(C2)C1N.Cl (centres undefined)	99.9	105	93 (inactive)	90.8 (inactive)
COc1cc2c(cc1OC)C(c1ccccc1)CN(C)CC2.O=C(O)C=CC(=O)O (centres undefined)	101	98.3	94.3 (inactive)	92.5 (inactive)
COc1ccc(C=C2c3ccccc3C(=O)c3ccccc32)cc1O [10-(3-hydroxy-4-methoxybenzylidene)-9(10H)-anthracenone]	62.7	10.4	189 (active)	207 (active)
O=c1cc(-c2ccc(O)cc2)oc2cc(O)cc(O)c12 [Apigenin]	93.5 ± 3	104 ± 3.7	89.2 (inactive)	99.9 (inactive)
Nc1ccc(O)c(C(=O)O)c1 [5-Aminosalicylic acid]	107	103	–	–
CC(C)(N)c1ccc(-c2nc3ccccc3nc2-c2ccccc2)cc1	95.6	95.3	106 (inactive)	103 (inactive)
OCCN(CCO)c1nc(N2CCCCC2)c2nc(N(CCO)CCO)nc(N3CCCCC3)c2n1 [Dipyridamole]	94.2 ± 1.5	104 ± 7.8	85.7 (inactive)	98.9 (inactive)
CCCCCCCCCCCCCCCCOP(=O)([O-])OCC[N+](C)(C)C [Miltefosine]	97.1	109	92.7 (inactive)	113 (inactive)
CC(C)C(CO)Nc1nc(Nc2cc(N)cc(Cl)c2)c2ncn(C(C)C)c2n1 (centres undefined) [Aminopurvalanol A]	65.5	83.4	97.4 (inactive)	145 (active)
O=c1[nH]c2ccccc2n1CCN1CCN(c2cccc(C(F)(F)F)c2)CC1	103	111	95.8 (inactive)	101 (inactive)
COC(=O)C1=C(C#N)NC(C)=C(C(=O)OC(C)C)C1c1cccc([N+](=O)[O-])c1 (centres undefined)	89.8	97.4	98.2 (inactive)	123 (inactive)
COC(=O)Nc1nc2ccc(Sc3ccccc3)cc2[nH]1 [Fenbendazole]	64	95.7	99.2 (inactive)	177 (active)
Cn1cnc2c(NCc3ccccc3)nc(NCCO)nc21 [Olomoucine]	100	121	98.6 (inactive)	94.1 (inactive)
CC(C)NCC(O)c1ccc(O)c(O)c1.Cl (single isomer, unassigned; (-)) [(-)-Isoproterenol hydrochloride]	104	107	89.5 (inactive)	93.8 (inactive)
COc1cc(Nc2c(C#N)cnc3cc(OCCCN4CCN(C)CC4)c(OC)cc23)c(Cl)cc1Cl [Bosutinib]	67	7.38	135 (active)	39.6 (inactive)
CCCCCC=CCC=CCC=CCC=CCCCC(=O)O [Arachidonic acid]	104 ± 6.4	93.9 ± 1.1	101 (inactive)	105 (inactive)
